Assay [1] is described as follows: A CellTox Green Cytotoxicity Assay to monitor cytotoxicity in HEK293 cells - 32 hour (AID 1224881). Also: nearly all actives have a fitted effect of over 40% in size. Also: potency is read from the fitted curve at half-maximal effect. In outline: (§1)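 Homogeneous no-lysis format: HEK293 cell suspension mixed with CellTox Green reagent, seeded, incubated 5 h at 37 C/5% CO2, then dosed by pintool with compound in DMSO.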
Assay [2] is described as follows: A CellTox Green Cytotoxicity Assay to monitor cytotoxicity in HepG2 cells - 0 hour (AID 1224882). Also: nearly all actives have a fitted effect of over 35% in size. An outline of the steps:
(§2)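 Fluorescent DNA-binding dye, 600 HepG2 cells/well, 5 h preincubation then compound in DMSO; same plates read at 0–40 h, 37 C.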

Assay [3] is described as follows: A CellTox Green Cytotoxicity Assay to monitor cytotoxicity in HepG2 cells - 32 hour (AID 1224883). Also: nearly all actives have a fitted effect of over 50% in size. Also: potency is read from the fitted curve at half-maximal effect. An outline of the steps: as §2
Assay [4] can be described thus: A CellTox Green Cytotoxicity Assay to monitor cytotoxicity in HEK293 cells - 8 hour (AID 1224884). Also: nearly all actives have a fitted effect of over 35% in size. An outline of the steps:
as §1

The nature of assay [5]: qHTS RealTime-Glo MT Cell Viability Assay in HepG2 cells - 16 hour (AID 1224885). Also: nearly all actives have a fitted effect of over 50% in size. An outline of the steps: (§3)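 HepG2 cells (600/well) were dispensed with RealTime-Glo reagents, incubated 5 h at 37 °C, then treated with compounds in DMSO for up to 40 h. Nonlytic NanoLuc luminescence reflecting viable cells was read at each stated time point.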
In general terms: qHTS replaces the single test concentration by a dilution series.

Assay [6] can be described thus: qHTS RealTime-Glo MT Cell Viability Assay in HEK293 cells - 24 hour (AID 1224886). Also: nearly all actives have a fitted effect of over 50% in size. Also: potency is read from the fitted curve at half-maximal effect. As to activity change, negative = cytotoxicity: top concentration of the series differs between compounds. An outline of the steps: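 HEK293 cells seeded with NanoLuc/prosubstrate reagent, rested 5 h at 37 C, then dosed and kept at 37 C up to 40 h. Nonlytic real-time luminescence from viable cells read at 0, 8, 16, 24, 32 and 40 h.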
Assay [7] is described as follows: qHTS RealTime-Glo MT Cell Viability Assay in HEK293 cells - 8 hour (AID 1224887). Also: nearly all actives have a fitted effect of over 50% in size. Also: potency is read from the fitted curve at half-maximal effect. As to activity change, negative = cytotoxicity: top concentration of the series differs between compounds. An outline of the steps:
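Measured as luminescence from the same continuously cultured HEK293 wells at successive time points (0, 8, 16, 24, 32, 40 h) after compound addition. Reagent present from seeding; dosing at 5 h; incubation 37 C.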

Assay [8] can be described thus: A CellTox Green Cytotoxicity Assay to monitor cytotoxicity in HEK293 cells - 16 hour (AID 1224888). Also: nearly all actives have a fitted effect of over 35% in size. In outline:
as §1

A short description of assay [9]: qHTS RealTime-Glo MT Cell Viability Assay in HepG2 cells - 0 hour (AID 1224889). Also: nearly all actives have a fitted effect of over 50% in size. An outline of the steps: as §3
Assay [10] is described as follows: A CellTox Green Cytotoxicity Assay to monitor cytotoxicity in HepG2 cells - 8 hour (AID 1224890). Also: nearly all actives have a fitted effect of over 45% in size. An outline of the steps: as §2

Unmarked numbers belong to inactive results. Records with an inconclusive call do not appear. Activity calls are given as the source filed them. Calls follow the shape of the dose curve; as a rule, active = well fitted curve in the direction sought with a large enough effect in the repeat runs; inconclusive = weak or mixed curves; inactive = no such curve, though single readings can be large; an effect the other way counts as inactive or inconclusive.

Experimental findings from PubChem BioAssay (Tox21) are described below.
% is scaled to controls: 0 for no effect and ±100 for the full control effect.

Turning to `CN1CCC[C@@H]1c1cccnc1`, the Potency entry in [1], in assay [2], in [3], in assay [4], in [5] and in assay [6] was “inactive” in each case. The Potency entry in assay [7], in [8] and in assay [9] was “inactive” each time.
As to `CN1CCN(C2=Nc3ccccc3Sc3ccc(Cl)cc32)CC1`, the Potency entry in assay [1], in assay [2], in assay [3], in [4], in [5] and in assay [6] was “inactive” throughout. The Potency entry in assay [7], in assay [8] and in assay [9] was “inactive” throughout.
On to `Cc1cc(CC(=O)O)c(C)n1-c1ccc(Cl)cc1`, for which the Potency entry in [1], in assay [2], in assay [3], in [4], in assay [5] and in assay [6] was “inactive” in each case. The Potency entry in assay [7], in assay [8] and in assay [9] was “inactive” in each case.
For `C=C(C)C(=O)OC(C)C`, the Potency entry in [1], in assay [2], in assay [3], in assay [4], in assay [5] and in assay [6] was “inactive” in each case. In addition, the Potency result in assay [7], in assay [8] and in assay [9] was “inactive” in each case.
In the case of `CC(=O)N(CC(=O)N(C)C)c1ccccc1`, the Potency entry in assay [1], in assay [2], in assay [3], in assay [4], in assay [5] and in assay [6] was “inactive” throughout. Moreover, the Potency result in assay [7], in assay [8], in [9] and in assay [10] was “inactive” in each case.
As for `Cc1cc(O)ccc1N`, the Potency in [1] is 34.9 µM (active); in assay [6], 55.3 µM (active); in assay [7], 43.9 µM (active). Further, the Potency entry in assay [2], in assay [3], in [4], in [5], in assay [8] and in assay [9] was “inactive” in each case.
`C1CCC2OC2C1` (stereo not drawn): the Potency entry in [1], in assay [2], in assay [3], in [4], in assay [5] and in assay [6] was “inactive” throughout. Also, the Potency entry in assay [7], in assay [8], in [9] and in assay [10] was “inactive” throughout.
Consider `CC(CN)CCCN` (stereo not drawn), for which the Potency entry in assay [1], in [2], in [3], in assay [4], in assay [5] and in [6] was “inactive” in each case. Besides, the Potency result in [7], in [8] and in [9] was “inactive” each time.
On to `CCN(CC)C(C)=O`, for which the Potency result in assay [1], in assay [2], in assay [3], in assay [4], in [5] and in assay [6] was “inactive” each time. Further, the Potency result in assay [7], in [8] and in assay [9] was “inactive” each time.
Turning to `CC(=O)Nc1ccc(/C=N/NC(N)=S)cc1`, the Potency entry in assay [1], in assay [2], in assay [3], in assay [4], in [5] and in [6] was “inactive” each time. The Potency result in assay [7], in assay [8] and in [9] was “inactive” throughout.
Consider `CC(=O)SCc1ccco1`, for which the Potency entry in assay [1], in [2], in assay [3], in assay [4], in assay [5] and in assay [6] was “inactive” in each case. Further, the Potency result in [7], in assay [8], in [9] and in assay [10] was “inactive” each time.
With `CCCCOC(=O)/C=C\C(=O)OCCCC`, the Potency result in assay [1], in [2], in assay [3], in assay [4], in assay [5] and in [6] was “inactive” throughout. The Potency result in assay [7], in [8] and in assay [9] was “inactive” in each case.
Regarding `CCN(CC)CCOC(=O)C1(c2ccccc2)CCCC1`, the Potency result in assay [1], in [2], in assay [3], in [4], in [5] and in assay [6] was “inactive” throughout. The Potency result in assay [7], in assay [8] and in assay [9] was “inactive” throughout.
On to `CC1(C)[C@H]2CC[C@]1(C)[C@H](O)C2`, for which the Potency result in [1], in assay [2], in [3], in [4], in assay [5] and in assay [6] was “inactive” in each case. Moreover, the Potency entry in assay [7], in assay [8], in assay [9] and in assay [10] was “inactive” each time.
`O=C(C(=O)c1ccc(Br)cc1)c1ccc(Br)cc1`: the values for the cytotoxicity increase in assay [1], in [3] and in assay [4] were -0.258% [at 15.8 µM], -9.52% [at 15.8 µM] and 6.57% [at 15.8 µM], respectively. Besides, in assay [2], the cytotoxicity is -5.86% [at 15.8 µM]. In addition, the activity change, negative = cytotoxic in assay [5] is -1.79% [at 15.8 µM]. Further, the activity change, negative = cytotoxicity in [6] was 5.88% [at 15.8 µM]; in assay [7] it was 2.33% [at 15.8 µM]; in [9] it was -3.46% [at 15.8 µM]. Besides, the activity change in assay [8] was 0.498% [at 15.8 µM, active compounds read high].
Consider `CCOC(=O)C1=NN(c2ccccc2)C(=O)C1`, for which the Potency result in assay [1], in assay [2], in [3], in assay [4], in assay [5] and in [6] was “inactive” each time. Moreover, the Potency result in assay [7], in assay [8] and in assay [9] was “inactive” in each case.
`CC(C)(C)c1cc(O)c(C(C)(C)C)cc1O`: the Potency entry in assay [1], in [2], in [3], in assay [4], in assay [5] and in assay [8] was “inactive” each time. Further, the Potency entry in assay [9] was “inactive”. Also, the Potency is 21.9 µM (active) in [6] and 15.5 µM (active) in assay [7].
As for `COCCO`, the Potency result in [1], in [2], in [3], in assay [4], in assay [5] and in [6] was “inactive” in each case. Besides, the Potency entry in assay [7], in assay [8] and in assay [9] was “inactive” throughout.
`CC(C(=O)O)c1ccc(-c2ccccc2)c(F)c1` (stereo not drawn): the Potency entry in [1], in [2], in assay [4], in assay [5], in [6] and in assay [7] was “inactive” throughout. The Potency entry in assay [8] and in assay [9] was “inactive” throughout. In assay [3], the Potency is 54.9 µM (active).
On to `O=C(O)C(c1ccc(Cl)cc1)c1ccc(Cl)cc1`, for which the Potency result in assay [1], in assay [2], in assay [3], in [4], in assay [5] and in assay [6] was “inactive” in each case. Besides, the Potency entry in [7], in assay [8] and in assay [9] was “inactive” in each case.
Consider `N[C@H]1C(O)O[C@H](CO)[C@H](O)[C@@H]1O` (stereo partly drawn), for which the Potency entry in [1], in assay [2], in [3], in [4], in assay [5] and in [6] was “inactive” in each case. Also, the Potency entry in assay [7], in assay [8] and in assay [9] was “inactive” in each case.
For the molecule `CC[C@H](C)[C@H](N)C(=O)O`, the Potency result in assay [1], in assay [2], in assay [3], in assay [4], in [5] and in assay [6] was “inactive” in each case. Further, the Potency result in [7], in assay [8], in assay [9] and in [10] was “inactive” each time.
With `Cc1ccc(C(N)=O)cc1N`, the Potency entry in assay [1], in assay [2], in assay [3], in assay [4], in assay [5] and in assay [6] was “inactive” throughout. Also, the Potency entry in [7], in assay [8], in assay [9] and in [10] was “inactive” each time.
`CC1CCc2cc(F)cc3c(=O)c(C(=O)O)cn1c23` (stereo not drawn): the Potency result in assay [1], in assay [2], in assay [3], in assay [4], in assay [5] and in [6] was “inactive” throughout. Further, the Potency result in [7], in [8], in assay [9] and in [10] was “inactive” each time.
